In the library only some 10% were active in any assay of this set; here they are far more common.
HP1b binding inh = HTS for Inhibitors of HP1-beta Chromodomain Interactions with Methylated Histone Tails | AlphaScreen HP1-beta / biotin-H3K9me3 peptide binding | 390,000 compounds, 0.56% hits | AID 540317, 2011 | Potency, µM (doses to about 114 µM), inactives show at the top dose activity change, negative = inhibition, actives largely listed as inhibitors | Chromobox protein homolog 1 (Homo sapiens), P83916; note: potency is the fitted concentration of half-maximal effect; nearly all actives have a fitted effect of over 70% in size
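AlphaScreen: HP1-beta (50 nM) preformed 30 min with biotin-H3(1-18)K9me3 peptide (50 nM) in PBS pH 7.4, 0.01% Tween-20. Compound added for 30 min at RT, then streptavidin donor/nickel chelate acceptor beads (10 ug/mL) for 30 min.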
G9a block = qHTS Assay for Inhibitors of Histone Lysine Methyltransferase G9a. G9a H3K9 monomethylation, AlphaScreen, 2 h. AID 504332, 2011. Potency, µM (titrated, usually from 102 µM), for inactives: at the top dose activity, negative = inhibition, most hits filed as inhibitors. 350,000 compounds, 8.8% hits; note: potency is the fitted concentration of half-maximal effect; % is set by controls: 0 for no effect and ±100 for the full control effect; nearly all actives have a fitted effect of over 75% in size
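Signal arises when biotinylated H3K9 peptide, once monomethylated, bridges streptavidin donor and antibody-captured acceptor beads. Enzyme at 20 nM was preincubated 15 min with test compounds; peptide 500 nM and SAM 20 uM then reacted for 2 h.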
JMJD2A Tudor inh = qHTS Assay for Inhibitors of JMJD2A-Tudor Domain; Lysine-specific demethylase 4A (Homo sapiens), O75164; AlphaScreen JMJD2A-Tudor / H3K4me3 peptide binding; Potency, µM (series often up to 114 µM), for the others: at the top dose activity change, negative = inhibition, hits mostly inhibitors; 390,000 compounds, 4.4% hits; note: potency is the fitted concentration of half-maximal effect; % is set by controls: 0 for no effect and ±100 for the full control effect; nearly all actives have a fitted effect of over 50% in size
Target sequence (O75164 whole entry, looked up, the tested form may be a part): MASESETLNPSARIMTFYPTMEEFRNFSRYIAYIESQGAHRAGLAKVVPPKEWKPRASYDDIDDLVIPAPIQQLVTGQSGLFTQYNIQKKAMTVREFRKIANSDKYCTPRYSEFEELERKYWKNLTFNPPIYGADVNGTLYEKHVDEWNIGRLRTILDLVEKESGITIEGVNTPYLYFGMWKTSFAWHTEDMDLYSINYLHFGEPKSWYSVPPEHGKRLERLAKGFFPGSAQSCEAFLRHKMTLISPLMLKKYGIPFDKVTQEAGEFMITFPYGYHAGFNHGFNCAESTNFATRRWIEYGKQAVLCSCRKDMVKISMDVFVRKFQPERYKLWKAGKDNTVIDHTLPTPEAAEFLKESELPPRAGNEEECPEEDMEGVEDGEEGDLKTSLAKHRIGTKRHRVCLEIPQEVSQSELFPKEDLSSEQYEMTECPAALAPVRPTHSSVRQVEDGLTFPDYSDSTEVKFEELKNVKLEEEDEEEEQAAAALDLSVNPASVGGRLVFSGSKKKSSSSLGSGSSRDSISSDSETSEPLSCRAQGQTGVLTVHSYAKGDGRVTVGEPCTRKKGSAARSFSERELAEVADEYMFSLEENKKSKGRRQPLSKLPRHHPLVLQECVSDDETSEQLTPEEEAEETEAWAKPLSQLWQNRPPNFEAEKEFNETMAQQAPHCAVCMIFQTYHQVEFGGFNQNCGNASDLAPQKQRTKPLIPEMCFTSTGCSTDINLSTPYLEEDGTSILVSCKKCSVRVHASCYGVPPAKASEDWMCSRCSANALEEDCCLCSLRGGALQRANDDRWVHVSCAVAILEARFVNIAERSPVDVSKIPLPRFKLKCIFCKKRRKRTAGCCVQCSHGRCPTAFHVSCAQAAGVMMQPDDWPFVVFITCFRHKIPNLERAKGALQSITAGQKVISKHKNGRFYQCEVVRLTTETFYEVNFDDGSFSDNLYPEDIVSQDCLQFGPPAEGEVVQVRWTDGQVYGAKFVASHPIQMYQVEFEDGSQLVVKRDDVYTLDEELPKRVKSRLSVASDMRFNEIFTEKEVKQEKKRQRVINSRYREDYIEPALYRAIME
BAZ2B inh = qHTS Assay for Inhibitors of BAZ2B. AlphaScreen BAZ2B-H3K14Ac peptide displacement. AID 504333, 2011. Bromodomain adjacent to zinc finger domain protein 2B (Homo sapiens), Q9UIF8. 360,000 compounds, 4.4% hits. Potency, µM (highest dose often 114 µM), inactives show at the top dose activity change, negative = inhibition, actives largely listed as inhibitors; note: potency is the fitted concentration of half-maximal effect; % is set by controls: 0 for no effect and ±100 for the full control effect; nearly all actives have a fitted effect of over 60% in size
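Compounds, titrated to a top concentration of 110 uM, were incubated 30 min at room temperature with preformed BAZ2B/acetyl-K14 H3 peptide complex (50 nM each). Proximity signal was measured by AlphaScreen after 20 min with beads.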
CtBP-E1A inh = qHTS Assay for Inhibitors of the CtBP/E1A Interaction; CtBP / adenovirus E1A interaction (AlphaScreen); AlphaScreen GST-E1A/His-CtBP binding, 1536-well; stronger effect = lower value; activity change, % (no concentration beside the values); 340,000 compounds, 0.49% hits; AID 651724, 2012; in the data active = activity change below about -65%; inconclusive = mostly about -30% to -63%; note: % is set by controls: 0 for no effect and ±100 for the full control effect
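Protein mix (5X: 125 nM each GST-E1A, His-CtBP) was incubated with pinned compound 2 h at 37 deg C in dark, in 50 mM Tris pH 8.0 buffer with 300 mM NaCl. Glutathione donor and nickel acceptor beads followed; AlphaScreen signal read after 1 h.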
Six1-Eya2 blk = qHTS Assay for Inhibitors of the Six1/Eya2 Interaction; 360,000 compounds, 0.56% hits; AlphaScreen GST-Six1/His-Eya2 binding, biochemical; stronger effect = lower value; activity change, % (no concentration beside the values); AID 651725, 2012; in the data active = activity change below about -65%; inconclusive = mostly about -30% to -63%; note: % is set by controls: 0 for no effect and ±100 for the full control effect
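Six1/Eya2 binding was read as AlphaScreen signal after compounds were pinned into GST-Six1 plus His-tagged Eya2 (5X stock 250/500 nM) in pH 8.0 Tris/NaCl/TCEP buffer, beads added, then incubated 1 h, 37 C, dark.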
* marks the source's active call; other numbers are inactive results; [ ] = dose if it differs, or a comment. Unless noted, calls come from the whole dose curve; as a rule, active = well fitted inhibition curve with a large enough effect; inconclusive = small, poorly fitted or top-dose-only effect; inactive = no such curve, though single readings can be large or run the other way.

CCSc1ccccc1C(=O)NCc1ccco1 was read as HP1b binding inh 4.8%, G9a block 10µM*, JMJD2A Tudor inh -23.0%, BAZ2B inh -0.1%, CtBP-E1A inh 2.5 and Six1-Eya2 blk -0.5.
Screening C#Cc1ccc(CN2CCC(N3CCC(C(=O)NCc4ccccn4)CC3)CC2)cc1 returned HP1b binding inh 11.7%, JMJD2A Tudor inh -9.0%, BAZ2B inh -11.6%, CtBP-E1A inh 3.3 and Six1-Eya2 blk -3.8.
`Cc1cc(C)c(NC(=O)CN2CCN3CCCC3C2)c(C)c1` (stereo not given) gave HP1b binding inh 17.8%, G9a block 11.2µM*, JMJD2A Tudor inh -9.7%, BAZ2B inh -5.8%, CtBP-E1A inh 0.0 and Six1-Eya2 blk 11.1.
CC(C)C(=O)Nc1c2c(nc3ccccc13)N(C)CC2 was read as HP1b binding inh 5.4%, G9a block -4.4%[0.0925 µM], JMJD2A Tudor inh -15.8%, BAZ2B inh -28.1%, CtBP-E1A inh 0.1 and Six1-Eya2 blk 0.5.
CC(C)c1ccc([N+](=O)[O-])cc1S(=O)(=O)N1CCN(C)CC1 was read as HP1b binding inh 30.0%, G9a block -3.3%, JMJD2A Tudor inh -17.6%, BAZ2B inh -1.3%, CtBP-E1A inh 1.8 and Six1-Eya2 blk -0.8.
O=C(NCc1ccccn1)C1CCN(Cc2cccc(OCc3ccccc3)c2)CC1 was read as HP1b binding inh inconclusive, G9a block -14.2%, JMJD2A Tudor inh 3.55µM*, BAZ2B inh inconclusive, CtBP-E1A inh -7.6 and Six1-Eya2 blk -16.1.
`O=C(COc1ccc(F)cc1)Nc1nc2c(s1)CCCC2` gave HP1b binding inh 9.4%, G9a block -13.9%, JMJD2A Tudor inh -24.0%, BAZ2B inh inconclusive, CtBP-E1A inh -0.7 and Six1-Eya2 blk 2.0.
`CC(C)c1ccc(S(=O)(=O)/N=C2\C=C(NS(=O)(=O)c3ccccc3)C(=O)c3ccccc32)cc1` gave HP1b binding inh 20µM*, G9a block 6.31µM*, JMJD2A Tudor inh 28.2µM*, BAZ2B inh 7.08µM*, CtBP-E1A inh -28.9 and Six1-Eya2 blk -12.1.
Cc1cc(C(=O)OCC(=O)Nc2cccc(S(N)(=O)=O)c2)c(C)o1 was read as HP1b binding inh 2.0%, JMJD2A Tudor inh -24.7%, CtBP-E1A inh -68.4* and Six1-Eya2 blk -15.5.
`Cc1cccn2c(=O)cc(COc3ccc(NC(=O)c4cccc(F)c4)cc3)nc12` gave HP1b binding inh 22.2%[57 µM], G9a block 7.9%[59 µM], JMJD2A Tudor inh -25.3% and BAZ2B inh 6.2%.
For CCCCCCCOc1ccc(C2(C)NC(=O)NC2=O)cc1 (stereo not given) the results were HP1b binding inh 35.2%, G9a block 8.4%, JMJD2A Tudor inh -13.1%, BAZ2B inh 4.7%, CtBP-E1A inh 7.0 and Six1-Eya2 blk -0.2.
O=C1N=C(N2CCCC2C(=O)O)S/C1=C\c1ccco1 (stereo not given) was read as HP1b binding inh inconclusive, G9a block 25.1µM*, JMJD2A Tudor inh inconclusive, BAZ2B inh 79.4µM* and Six1-Eya2 blk -16.2.
For Cc1ccc(OCCCCn2ccnc2)c(Cl)c1 the results were HP1b binding inh -1.2%, G9a block -15.6%[59 µM], JMJD2A Tudor inh inconclusive, BAZ2B inh -38.5%, CtBP-E1A inh -6.4 and Six1-Eya2 blk -4.1.
`Cc1ccc(C(C)C)cc1OCC(=O)NNC(=O)Nc1ccccc1` gave HP1b binding inh 47.8%, G9a block 79.4µM*, JMJD2A Tudor inh -10.6%, BAZ2B inh 7.0%, CtBP-E1A inh 1.6 and Six1-Eya2 blk -3.5.
Screening Fc1ccccc1Cc1noc(CN(Cc2ccccn2)CC2CCCO2)n1 (stereo not given) returned HP1b binding inh 21.5%, G9a block 0.5%, JMJD2A Tudor inh -10.7%, BAZ2B inh 8.9%, CtBP-E1A inh -18.6 and Six1-Eya2 blk -4.6.
Screening Cc1cccc(OCCCCN2CCNCC2)c1 returned HP1b binding inh -11.2%, JMJD2A Tudor inh -25.0%, CtBP-E1A inh 0.4 and Six1-Eya2 blk 7.1.
For Cc1nnc(SCc2ccc(Cl)cc2)nc1/C=C/N(C)C the results were HP1b binding inh 54.2%, G9a block inconclusive, JMJD2A Tudor inh -1.4%, BAZ2B inh inconclusive and Six1-Eya2 blk -1.0.
For Cc1ccc(NCc2nnc(SCC(=O)Nc3ccccc3)n2CC2CCCO2)c(C)c1 (stereo not given) the results were HP1b binding inh -19.2%, G9a block -11.5%[59 µM], JMJD2A Tudor inh 56.2µM*, BAZ2B inh inconclusive, CtBP-E1A inh -7.5 and Six1-Eya2 blk -10.5.
For NCCCCC(=O)O the results were HP1b binding inh 18.2%, G9a block -17.6%[59 µM], JMJD2A Tudor inh -9.4%, BAZ2B inh 5.3%, CtBP-E1A inh 7.5 and Six1-Eya2 blk 2.1.
For CCOC(=O)c1c(C)n(-c2ccc(C)cc2)c2ccc(OCC(O)CNCC3CCCO3)cc12 (stereo not given) the results were HP1b binding inh inconclusive, G9a block 15.8µM*, JMJD2A Tudor inh 12.6µM*, BAZ2B inh 28.2µM*, CtBP-E1A inh -27.2 and Six1-Eya2 blk -19.0.
`COc1cc(Cl)c(C)cc1NC(=O)C(OC(=O)CNC(=O)c1ccccc1)c1ccccc1` (stereo not given) gave JMJD2A Tudor inh -21.9%.
Screening Cn1c(=O)c2cc(S(=O)(=O)N3CCC(c4ccccc4)CC3)ccc2n(C)c1=O returned HP1b binding inh 9.4%, G9a block -19.0%[12.7 µM], JMJD2A Tudor inh -17.7%, BAZ2B inh -3.8%, CtBP-E1A inh 5.2 and Six1-Eya2 blk 2.2.
O=C1CCCC(=O)C1C(=O)C1CCN(S(=O)(=O)c2ccccc2)CC1 was read as HP1b binding inh inconclusive, G9a block 13.7%, JMJD2A Tudor inh 56.2µM*, BAZ2B inh -13.1%, CtBP-E1A inh 1.8 and Six1-Eya2 blk -0.9.
For Nc1c(-c2cccc([N+](=O)[O-])c2)nc2ccccn12 the results were HP1b binding inh -11.5%, G9a block 79.4µM*, JMJD2A Tudor inh -34.7%, BAZ2B inh inconclusive, CtBP-E1A inh -0.8 and Six1-Eya2 blk -16.4.
`Cc1cc(C)c(NC(=O)C2CCN(C(=O)N3CCOc4ccccc43)CC2)c(C)c1` gave HP1b binding inh 30.2%, G9a block 0.0%[59 µM], JMJD2A Tudor inh -8.2% and BAZ2B inh -22.6%.
For CC(C)n1c(O)c(N=NC(=O)c2ccccc2NS(=O)(=O)c2cccs2)c2ccccc21 the results were HP1b binding inh -2.9%, G9a block -16.2%[59 µM], JMJD2A Tudor inh 14.1µM*, BAZ2B inh inconclusive and Six1-Eya2 blk -85.8*.
